Test results reported in PubChem BioAssay (EPA / NIEHS).
Activity calls are given as the source filed them. The calls were made as follows: active = hit-call score of the fitted dose curve at least 0.9, where 1 is the maximum; inactive = score below 0.9.

What was measured:
[1] = APR_HepG2_CellCycleArrest_24hr: Apredica 24-hour HepG2 Assay for Cell Cycle Arrest (AID 2282905); details: imaging, actives raise or lower the signal;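 also: cell cycle arrest scored as ratio of 2N to 4N nuclear DNA content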
Summary of the method: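 Compounds at 0.39–200 uM (0.5% DMSO) for 24 h, then fixed and Hoechst 33342 stained. Cell-cycle analysis of nuclear DNA content by high-content imaging, fitted bidirectionally versus DMSO.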

[2] = APR_HepG2_NuclearSize_24hr: Apredica 24-hour HepG2 Assay for Nuclear Size (AID 2282907); details: high-content imaging, actives raise or lower the signal
Summary of the method: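 HepG2 cells exposed 24 h to compounds at 0.39–200 uM (0.5% DMSO), fixed, Hoechst 33342 stained and imaged at 20x; nuclear diameter measured by automated image analysis, fitted bidirectionally against DMSO controls.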

[3] = APR_HepG2_CellLoss_24hr: Apredica 24-hour HepG2 Assay for Cell Loss (AID 2282908); details: high-content imaging;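 as to AC50: fit in both directions so a hit may be cell loss or gain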
Summary of the method: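 HepG2 cells exposed 24 hr to 0.39–200 uM compound in duplicate at 0.5% v/v final DMSO. Cells fixed in 3.7% formaldehyde and Hoechst 33342-stained. Cell number came from nuclear imaging at 20x. Bidirectional fit versus DMSO.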

[4] = APR_HepG2_MicrotubuleCSK_24hr: Apredica 24-hour HepG2 Assay for Microtubule CSK Stabilty (AID 2282909); details: HepG2 microtubule cytoskeleton imaging, actives raise or lower the signal
Summary of the method: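 HepG2 cells were treated 24 hr with compound at 0.39–200 uM in duplicate (0.5% DMSO final), then fixed and permeabilized. Alpha-tubulin immunofluorescence was imaged by high-content microscopy, with bidirectional fitting against DMSO and taxol as positive control.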

[5] = APR_HepG2_MitoticArrest_24hr: Apredica 24-hour HepG2 Assay for Mitotic Arrest (AID 2282910); details: high-content imaging, actives raise or lower the signal
Summary of the method: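 Compounds are dosed onto HepG2 cells across ten concentrations up to 200 uM for 24 hr. Cells are then fixed in 3.7% formaldehyde, permeabilised, and labelled for phospho-histone H3 and nuclei; images are scored by cell cycle analysis and fitted bidirectionally relative to DMSO.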

[6] = APR_HepG2_MitoMembPot_24hr: Apredica 24-hour HepG2 Assay for Mitochondrial Membrane Potential (AID 2282911); details: imaging, actives raise or lower the signal
Summary of the method: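 HepG2 cells exposed 24 h to 0.39–200 uM compounds in duplicate, 0.5% v/v DMSO final. MitoTracker Red CMXRos 250 nM loaded 30 min before formaldehyde fixation; high-content imaging at 20x, bidirectional fit versus DMSO.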

[7] = APR_HepG2_MitoMass_24hr: Apredica 24-hour HepG2 Assay for Mitochondrial Mass (AID 2282912); details: high-content imaging, actives raise or lower the signal
Summary of the method: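 HepG2 cells exposed 24 hr to 0.39–200 uM compound, 0.5% v/v DMSO, in duplicate. Stained before fixation with 250 nM MitoTracker Red CMXRos for 30 min, then imaged at 20x with Hoechst nuclei. Fitted in both directions against DMSO.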

[8] = APR_HepG2_p53Act_24hr: Apredica 24-hour HepG2 Assay for p53 Activation (AID 2282913); details: high-content imaging, actives raise or lower the signal;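 also: p53 protein immunofluorescence averaged per cell in HepG2 with Hoechst nuclei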
Summary of the method: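 HepG2 cells exposed 24 h to compounds at 0.39–200 uM in duplicate, 0.5% v/v DMSO final; fixed, permeabilized, stained with anti-p53 antibody and Hoechst 33342; fluorescence imaging; bidirectional curve fit versus DMSO.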

[9] = APR_HepG2_CellCycleArrest_72hr: Apredica 72-hour HepG2 Assay for Cell Cycle Arrest (AID 2282914); details: high-content imaging, actives raise or lower the signal
Summary of the method: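 HepG2 cells exposed 72 h in duplicate to 0.39–200 uM compound, 0.5% DMSO final. Formaldehyde-fixed, Hoechst 33342-stained nuclei imaged at 20x, six fields per well; DNA content per valid cell quantified by cell-cycle image analysis, bidirectional fit versus DMSO.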

[10] = APR_HepG2_CellLoss_72hr: Apredica 72-hour HepG2 Assay for Cell Loss (AID 2282915); details: high-content imaging
Summary of the method: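 Cell number comes from Hoechst 33342-labelled nuclei, imaged at 20x after 3.7% formaldehyde fixation. Dosing was 0.39–200 uM, ten concentrations in duplicate, 0.5% DMSO final, for 72 h. Bidirectional fit relative to DMSO baseline.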

[11] = APR_HepG2_MitoMembPot_72hr: Apredica 72-hour HepG2 Assay for Mitochondrial Membrane Potential (AID 2282917); details: imaging, actives raise or lower the signal
Summary of the method: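 Membrane potential read by MitoTracker Red CMXRos (250 nM, 30 min, pre-fixation) fluorescence imaging of HepG2 after 72 hr exposure. Ten concentrations, 0.39–200 uM, duplicate wells, 0.5% DMSO; fitted in both directions against DMSO baseline.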

[12] = APR_HepG2_MitoticArrest_72hr: Apredica 72-hour HepG2 Assay for Mitotic Arrest (AID 2282918); details: high-content imaging, actives raise or lower the signal
Summary of the method: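 HepG2 cells treated 72 h at 0.39–200 uM, 0.5% DMSO final; formaldehyde-fixed, stained with Hoechst 33342 and phospho-histone H3 antibody, imaged by high-content fluorescence; bidirectional fit versus DMSO.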

[13] = APR_HepG2_MicrotubuleCSK_72hr: Apredica 72-hour HepG2 Assay for Microtubule CSK Stabilty (AID 2282919); details: HepG2 microtubule cytoskeleton, high-content imaging, actives raise or lower the signal
Summary of the method: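 Read-out is tubulin fluorescence intensity from high-content imaging of HepG2 cells, with nuclei identified by Hoechst 33342. Treatment lasts 72 h at 0.39–200 uM, and curves are fitted bidirectionally against the DMSO negative control.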

[14] = APR_HepG2_P-H2AX_24hr: Apredica 24-hour HepG2 Assay for H2AX Phosphorylation (AID 2282920); details: high-content imaging, actives raise or lower the signal
Summary of the method: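 HepG2 cells dosed 24 h at 0.39–200 uM (10 points, duplicate, 0.5% DMSO final). Formaldehyde-fixed and permeabilized, then immunostained for phospho-H2A.x with Hoechst. Fluorescence quantified by high-content imaging, fitted bidirectionally versus DMSO.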

[15] = APR_HepG2_StressKinase_72hr: Apredica 72-hour HepG2 Assay for Stress Kinase (AID 2282921); details: HepG2 stress kinase (phospho-c-Jun) imaging, actives raise or lower the signal
Summary of the method: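 HepG2 cells treated 72 hr with 0.39–200 uM compound, 0.5% v/v DMSO, duplicate wells. After formaldehyde fixation and Triton permeabilization, stained with anti-phospho-c-Jun (1:500) and Cy3 secondary, imaged at 20x. Fitted in both directions against DMSO.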

[16] = APR_HepG2_StressKinase_24hr: Apredica 24-hour HepG2 Assay for Stress Kinase (AID 2282922); details: HepG2 stress kinase (phospho-c-Jun) imaging, actives raise or lower the signal
Summary of the method: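 HepG2, 24 hr dosing, 0.39–200 uM in duplicate, 0.5% DMSO; formaldehyde fix (3.7%), 0.5% Triton X-100; anti-phospho-c-Jun + Cy3 secondary, Hoechst counterstain; ArrayScan imaging; bidirectional curve fit vs DMSO baseline.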

[17] = APR_HepG2_p53Act_72hr: Apredica 72-hour HepG2 Assay for p53 Activation (AID 2282923); details: high-content imaging, actives raise or lower the signal;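 also: average cellular p53 protein immunofluorescence intensity in HepG2 cells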
Summary of the method: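 HepG2 cells exposed 72 h to 0.39–200 uM in 0.5% DMSO, duplicates. Fixed, permeabilized cells immunostained for p53 (Cy5) with Hoechst; imaged at 20x, fluorescence analyzed bidirectionally against DMSO.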

[18] = APR_HepG2_MitoMass_72hr: Apredica 72-hour HepG2 Assay for Mitochondrial Mass (AID 2282924); details: high-content imaging, actives raise or lower the signal;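 also: MitoTracker Red CMXRos stain intensity per cell imaged as mitochondrial mass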
Summary of the method: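 HepG2, 72 hr cmpd, 10 conc 0.39–200 uM in dup, DMSO 0.5% v/v. MitoTracker Red CMXRos 250 nM 30 min pre-fix; formaldehyde 3.7% fix 30 min RT. HCS imaging, gain/loss fit vs DMSO.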

[19] = APR_HepG2_NuclearSize_72hr: Apredica 72-hour HepG2 Assay for Nuclear Size (AID 2282925); details: high-content imaging, actives raise or lower the signal
Summary of the method: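 HepG2; cpd 0.39–200 uM, 10 conc, duplicate; 72 h; DMSO 0.5% v/v; fix 3.7% formaldehyde 30 min RT; Triton permeabilization; Hoechst 2 ug/mL; HCS imaging 20x; nuclear diameter; gain/loss fit vs DMSO.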

[20] = APR_HepG2_P-H2AX_72hr: Apredica 72-hour HepG2 Assay for H2AX Phosphorylation (AID 2282916); details: imaging, actives raise or lower the signal;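 also: phospho-histone H2A.x immunostain intensity per cell marking DNA damage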
Summary of the method: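 HepG2 cells treated 72 h at 0.39–200 uM, 0.5% DMSO final, duplicates. Formaldehyde-fixed, Triton-permeabilised, immunostained for phospho-H2A.x with Hoechst; fluorescence imaged at 20x, bidirectional fit versus DMSO.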

## CCOCCOCCO
[1]
  outcome: inactive
[2]
  outcome: inactive
[3]
  outcome: inactive
[4]
  outcome: inactive
[5]
  outcome: inactive
[6]
  outcome: inactive
[7]
  outcome: inactive
[8]
  outcome: inactive
[9]
  outcome: inactive
[10]
  outcome: inactive
[11]
  outcome: inactive
[12]
  outcome: inactive
[13]
  outcome: inactive
[14]
  outcome: inactive
[15]
  outcome: inactive
[16]
  outcome: inactive
[17]
  outcome: inactive
[18]
  outcome: inactive
[19]
  outcome: inactive

## CC(=O)O
[1]
  AC50: 97 µM (active)
[2]
  outcome: inactive
[3]
  AC50: 112 µM (active)
[4]
  outcome: inactive
[5]
  AC50: 126 µM (active)
[6]
  outcome: inactive
[7]
  outcome: inactive
[9]
  AC50: 160 nM (active)
[10]
  AC50: 49.4 µM (active)
[20]
  AC50: 92 µM (active)
[11]
  AC50: 100 µM (active)
[12]
  AC50: 92.8 µM (active)
[13]
  outcome: inactive
[14]
  AC50: 66.4 µM (active)
[15]
  outcome: inactive
[16]
  outcome: inactive
[18]
  AC50: 0.0355 µM (active)
[19]
  outcome: inactive

## NC=O
[1]
  outcome: inactive
[2]
  outcome: inactive
[3]
  outcome: inactive
[4]
  outcome: inactive
[5]
  outcome: inactive
[6]
  outcome: inactive
[7]
  outcome: inactive
[9]
  outcome: inactive
[10]
  outcome: inactive
[20]
  outcome: inactive
[11]
  outcome: inactive
[12]
  outcome: inactive
[13]
  outcome: inactive
[14]
  outcome: inactive
[15]
  outcome: inactive
[16]
  outcome: inactive
[18]
  outcome: inactive
[19]
  outcome: inactive

## CCCCC(CC)CO (configuration not stated)
[1]
  outcome: inactive
[2]
  outcome: inactive
[3]
  outcome: inactive
[4]
  outcome: inactive
[5]
  outcome: inactive
[6]
  outcome: inactive
[7]
  outcome: inactive
[8]
  outcome: inactive
[9]
  outcome: inactive
[10]
  outcome: inactive
[11]
  outcome: inactive
[12]
  outcome: inactive
[13]
  outcome: inactive
[14]
  outcome: inactive
[15]
  outcome: inactive
[16]
  outcome: inactive
[17]
  outcome: inactive
[18]
  outcome: inactive
[19]
  outcome: inactive

## CCCCCCCCCCCCCCOS(=O)(=O)O
[1]
  AC50: 110 µM (active)
[2]
  outcome: inactive
[3]
  AC50: 117 µM (active)
[4]
  outcome: inactive
[5]
  AC50: 109 µM (active)
[6]
  outcome: inactive
[7]
  outcome: inactive
[8]
  AC50: 100 µM (active)
[9]
  outcome: inactive
[10]
  AC50: 110 µM (active)
[11]
  AC50: 110 µM (active)
[12]
  AC50: 98.5 µM (active)
[13]
  outcome: inactive
[14]
  AC50: 114 µM (active)
[15]
  outcome: inactive
[16]
  outcome: inactive
[17]
  AC50: 111 µM (active)
[18]
  AC50: 121 µM (active)
[19]
  outcome: inactive

## O=C(O)CN(CC(=O)O)CC(=O)O
[1]
  outcome: inactive
[2]
  outcome: inactive
[3]
  outcome: inactive
[4]
  outcome: inactive
[5]
  outcome: inactive
[6]
  outcome: inactive
[7]
  outcome: inactive
[8]
  outcome: inactive
[9]
  outcome: inactive
[10]
  outcome: inactive
[11]
  outcome: inactive
[12]
  outcome: inactive
[13]
  outcome: inactive
[14]
  outcome: inactive
[15]
  outcome: inactive
[16]
  outcome: inactive
[17]
  outcome: inactive
[18]
  outcome: inactive
[19]
  outcome: inactive
